Assay [1] in a line: NCI Yeast Anticancer Drug Screen. Data for the rad50 strain (AID 155).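 Further: 0% = growth of vehicle-only cultures of the same strain.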 The following applies: S. cerevisiae rad50 strain growth inhibition; at 50.0 µM; hits give high values. Put shortly:
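DNA repair mutant yeast, compound exposure, growth read-out; inhibition is taken relative to vehicle.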

Assay [2] can be described thus: NCI Yeast Anticancer Drug Screen. Data for the mec2-1 strain (AID 157). The following applies: S. cerevisiae mec2-1 strain, at 50.0 µM, hits give high values. The gist of the method:
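Using mec2-1 yeast: add compound, measure growth, express inhibition versus vehicle-treated cultures.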

The nature of assay [3]: NCI Yeast Anticancer Drug Screen. Data for the sgs1 mgt1 strain (AID 161).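 Further: 0% = growth of cultures given vehicle only.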 The conditions noted are these: S. cerevisiae sgs1 mgt1 strain, at 50.0 µM, hits give high values. The gist of the method:
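This yeast growth screen uses a strain with defined DNA-repair lesions; compound-treated growth is compared with vehicle-treated growth.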

Assay [4] is described as follows: NCI Yeast Anticancer Drug Screen. Data for the cln2 rad14 strain (AID 165).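 Further: 0% = growth equal to vehicle treated cultures.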 The following applies: S. cerevisiae cln2 rad14 strain, at 50.0 µM, hits give high values. Put shortly: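 Yeast strain cln2 rad14, bearing defects in cell cycle control and DNA repair, serves as the test system; values reflect growth inhibition compared with vehicle.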
Assay [5] can be described thus: NCI Yeast Anticancer Drug Screen. Data for the bub3 strain (AID 167). The conditions noted are these: S. cerevisiae bub3 mutant strain, at 50.0 µM, hits give high values. Put shortly:
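In this screen, a yeast mutant lacking normal mitotic checkpoint function is challenged with compound. Relative growth versus vehicle gives the inhibition value.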

The nature of assay [6]: NCI Yeast Anticancer Drug Screen. Data for the mlh1 rad18 strain (AID 175). The conditions noted are these: S. cerevisiae mlh1 rad18 strain growth inhibition; at 50.0 µM; hits give high values. The gist of the method:
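Steps: expose repair-defective yeast to compound; measure growth; express inhibition against vehicle-treated controls.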

The panel holds about 79,000 compounds, 15% with a hit somewhere; the sample as a whole holds those more often. A number with no mark means an inactive call. Active and inactive are the calls of the source. No stated cut-off is given here; in the data, active means growth inhibition above about 70%; inactive means the rest.

Regarding `Cc1ccccc1CN`, the growth inhibition was 28.9% in assay [1]; 3.05% in assay [2]; -10.8% in assay [3]; 1.05% in assay [4]; 18.3% in assay [5]; 23.6% in assay [6].
As for `CC(=O)c1cccc(NC(=O)C(=O)C(C2OC(=O)c3ccccc32)[N+](=O)[O-])c1` (stereo not given), the growth inhibition in assay [1] was 5.45%; in assay [2] it was 11.6%; in assay [3], 17.6%; in assay [4], 11.4%; in assay [5], 3.2%; in assay [6], 8.5%.
As to `C/C=C/C=C/C=N\O`, the growth inhibition in assay [1] was 16.6%; in assay [2], 3.1%; in assay [3], -6.65%; in assay [4], -2.8%; in assay [5], -1.45%; in assay [6], 6.8%.
For `COc1ccccc1Br`, the growth inhibition in assay [1] was -3.55%; in assay [2], 0.85%; in assay [3], -2%; in assay [4] it was -15.3%; in assay [5] it was -32.1%; in assay [6], -4%.
`COc1cc(C(C)O)c[n+](Cc2ccccc2)c1` (stereo not given): the growth inhibition in assay [1] is -31.6%; in assay [2] it was -7.3%; in assay [3], -16.1%; in assay [4], 3.6%; in assay [5] it was -18.9%; in assay [6], -18.9%.
Regarding `COC(=O)NS(=O)(=O)CC(=O)c1ccccc1`, the growth inhibition in assay [1] was 10.2%; in assay [2], -0.3%; in assay [3], -1.55%; in assay [4], 8.9%; in assay [5], 1.3%; in assay [6], 9.9%.
Turning to `CC1OC(n2ccc(NC(=O)c3ccc(NC(=O)C(C)(N)CO)cc3)nc2=O)CCC1OC1OC(C)C(N(C)C)C(O)C1O` (stereo not given), the growth inhibition is 30.4% in assay [1]; -0.8% in assay [2]; 6.05% in assay [3]; 6% in assay [4]; 1.75% in assay [5]; 28.8% in assay [6].
On to `CC(O)C(=O)OCCOc1ccccc1` (stereo not given), for which the growth inhibition in assay [1] was 12.7%; in assay [2] it was -6.3%; in assay [3], -3.05%; in assay [4], 5.5%; in assay [5], -14.3%; in assay [6], -140%.
For the compound `COc1ccc(/C(=N/NC(=O)NN)C(c2ccc(OC)cc2)C2(O)CNc3c(Cl)cc(Cl)cc32)cc1` (stereo not given), the growth inhibition in assay [1] was 1.75%; in assay [2], 14.4%; in assay [3], -9.15%; in assay [4], -16.4%; in assay [5], 16.4%; in assay [6] it was 12.7%.
`COC(=O)c1ccccc1NCc1cc(Cl)ccc1O`: the growth inhibition was 96.2% (active) in assay [1]; 97.3% (active) in assay [2]; 96.7% (active) in assay [3]; 92.8% (active) in assay [4]; 95.8% (active) in assay [5]; 94.9% (active) in assay [6].
With `Clc1ccc(N=Nc2ccccn2)cc1`, the growth inhibition in assay [1] was 18.1%; in assay [2], 2%; in assay [3], -11.1%; in assay [4] it was -65%; in assay [5], -7.6%; in assay [6], -12.2%.
Regarding `CCCCCCCCCCCC(=O)N(C)CCS(=O)(=O)O`, the growth inhibition is 6.2% in assay [1]; -28.8% in assay [2]; 4.55% in assay [3]; 13.1% in assay [4]; -20.6% in assay [5]; 8.45% in assay [6].
Regarding `CC1=C(C(=O)CC(=O)Nc2ccc(Cl)c(Cl)c2)Sc2ccccc2N1`, the growth inhibition is 8.1% in assay [1]; 21.9% in assay [2]; -4.3% in assay [3]; 13.7% in assay [4]; 0.25% in assay [5]; 20.9% in assay [6].
Consider `N#CCCOC(=O)Nc1cccc(Cl)c1`, for which the growth inhibition in assay [1] is 41.7%; in assay [2], 15.4%; in assay [3], 27.3%; in assay [4] it was 7.3%; in assay [5], -7.2%; in assay [6], 33.6%.
For `C=C1CC(CC(=O)C(C)CC2CC(=C)C(=O)O2)OC1=O` (stereo not given), the growth inhibition in assay [1] is 14.1%; in assay [2] it was -30.9%; in assay [3], 14.9%; in assay [4], 8.4%; in assay [5] it was 24.5%; in assay [6], 26.3%.
For `Cc1ccc(NC(=O)c2cc3cc(N=Nc4ccc(Br)cc4)ccc3oc2=O)cc1`, the growth inhibition in assay [1] was 16%; in assay [2] it was 28.1%; in assay [3] it was 12.4%; in assay [4] it was 23.1%; in assay [5], 3.05%; in assay [6], 15.8%.
Turning to `CN1/C(=C/C=C/C=C/C=C2C(=O)c3ccccc3C2=O)C(C)(C)c2ccccc21`, the growth inhibition in assay [1] is -13.6%; in assay [2], 10.5%; in assay [3], 16.1%; in assay [4], -39.5%; in assay [5] it was -8.9%; in assay [6] it was 26.8%.
Take `O=C1C=CSc2ccccc2N1`: the growth inhibition in assay [1] was -2.4%; in assay [2], 2.5%; in assay [3], -2.15%; in assay [4], 4.4%; in assay [5], 2.45%; in assay [6] it was 4.5%.
Turning to `C[N+]1(CC(O)c2ccccc2)CCCC1` (stereo not given), the growth inhibition in assay [1] was 3.55%; in assay [2] it was 13.3%; in assay [3], -0.25%; in assay [4] it was 32.6%; in assay [5], 6.3%; in assay [6], -10.8%.
Turning to `CCOC(=O)C(C#N)C1(C(C#N)C(=O)OCC)C(=O)Nc2ccccc21` (stereo not given), the growth inhibition in assay [1] is 1.8%; in assay [2], 14.6%; in assay [3], 19.8%; in assay [4] it was 21.8%; in assay [5] it was 24.7%; in assay [6], 32.3%.
